Only a selection was taken, and hits are over-represented in it overall.
EphB4 antag: blocks human EphB4 binding to ephrin-B2. EphB4 LBD / TNYL-RAW-Alexa532 peptide, fluorescence polarization. actives 0.15% (n = 97,000). P54760. AID 720. inhibition, % at 7 µM;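 active = inhibition above the screen-wide mean inhibition plus 3 SD, cut at about 15% in these data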
Target sequence (P54760 whole entry, looked up, the tested form may be a part): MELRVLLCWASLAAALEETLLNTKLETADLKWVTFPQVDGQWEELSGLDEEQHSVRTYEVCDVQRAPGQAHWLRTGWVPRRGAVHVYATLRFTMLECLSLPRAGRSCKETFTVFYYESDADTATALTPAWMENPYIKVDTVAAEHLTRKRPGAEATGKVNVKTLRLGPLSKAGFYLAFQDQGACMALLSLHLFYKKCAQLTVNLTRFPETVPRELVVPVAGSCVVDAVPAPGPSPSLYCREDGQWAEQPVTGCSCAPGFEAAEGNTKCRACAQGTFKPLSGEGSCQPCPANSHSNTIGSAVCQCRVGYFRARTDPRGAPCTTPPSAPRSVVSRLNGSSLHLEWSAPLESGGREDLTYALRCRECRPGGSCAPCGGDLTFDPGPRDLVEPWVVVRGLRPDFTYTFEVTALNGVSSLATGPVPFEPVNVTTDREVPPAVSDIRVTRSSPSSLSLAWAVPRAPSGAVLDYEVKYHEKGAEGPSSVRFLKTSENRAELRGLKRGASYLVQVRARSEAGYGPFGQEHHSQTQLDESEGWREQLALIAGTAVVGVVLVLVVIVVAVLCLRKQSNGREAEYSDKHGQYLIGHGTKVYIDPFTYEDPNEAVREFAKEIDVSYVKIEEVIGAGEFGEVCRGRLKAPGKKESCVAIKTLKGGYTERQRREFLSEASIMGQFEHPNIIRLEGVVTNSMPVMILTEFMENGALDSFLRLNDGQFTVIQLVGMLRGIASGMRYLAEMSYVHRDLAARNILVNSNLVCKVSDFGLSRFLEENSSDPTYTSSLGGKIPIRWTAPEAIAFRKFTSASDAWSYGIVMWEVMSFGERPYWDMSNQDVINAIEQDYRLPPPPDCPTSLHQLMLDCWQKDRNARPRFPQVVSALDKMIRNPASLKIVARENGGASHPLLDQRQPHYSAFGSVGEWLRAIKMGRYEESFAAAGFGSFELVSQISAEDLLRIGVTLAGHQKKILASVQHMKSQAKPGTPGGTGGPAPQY
D1 allo mod: allosterically modulates the human D1 dopamine receptor. P21728. HEK293 D1, CRE-luciferase, dopamine EC30 potentiation; actives deviate in either direction. B-score at 10 µM. actives 5.9% (n = 58,000);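 active = luminescence count or its row- and column-corrected plate score outside the 99.7% band of the plate's sample wells, on either side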
DAT uptake mod: changed human dopamine transporter uptake under cocaine IC80; Q01959; LLC-PK1 hDAT cells, [14C]-dopamine uptake with cocaine IC80; actives deviate in either direction; B-score at 10 µM; actives 1.3% (n = 110,000);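 active = Z score or B-score, a plate-position-corrected score, falls beyond the plate's 99.7% confidence bounds, in either direction; inactive = both scores lie inside the 99.7% bounds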
D1 mod confirm: D1 receptor (human) allosteric modulation, confirmed. actives 88% (n = 2,200). HEK293 D1 CRE-luciferase, dopamine EC30 potentiation; active compounds read high. luminescence at 10 µM. AID 642. shares compounds with D1 allo mod;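 active = luminescence in either of two replicates above the same-plate mean plus 3 SD of the low-dose dopamine control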
D1 ag no DA: activates D1 CRE-luciferase signal without dopamine present. luminescence at 10 µM. actives 0.8% (n = 1,900). HEK293 D1 CRE-luciferase, luminescence, no dopamine; active compounds read high. shares compounds with D1 allo mod; in the data active = luminescence above about 3900
Isoprot counter: isoproterenol response counter-screen activity for D1 modulators; actives 63% (n = 2,200); calls only at 10 µM; AID 647; HEK293 D1 CRE-luciferase, isoproterenol EC30 counter-screen; shares compounds with D1 allo mod;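 active = luminescence in either replicate above plate mean of wells with a partly effective reference agonist dose plus 3 SD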;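 also: isoproterenol raises cAMP through native beta-adrenoceptor Gs so signal bypasses D1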
Numbers stand for hits; n = inactive; x = no result given; + = active, no number.

SMILES	EphB4 antag	D1 allo mod	DAT uptake mod	D1 mod confirm	D1 ag no DA	Isoprot counter
O=C(COc1ccccc1)Nc1cccc(-c2nc3cc4ccccc4cc3[nH]2)c1	n	x	n	x	x	x
COC(=O)c1cccc(S(=O)(=O)N2CCC(C)CC2)c1	n	n	n	x	x	x
O=C(CSc1nccn1-c1ccc(Cl)cc1)Nc1ccc2c(c1)OCO2	n	n	n	x	x	x
CCOC(=O)c1ccccc1NC(=O)c1cn(CC)c2nc(C)ccc2c1=O	x	5	x	n	n	n
CCOc1cc(NC(=S)NCc2ccco2)c(OCC)cc1NC(C)=O	n	x	n	x	x	x
O=C(N1CCCC1)C12CCC3CC(CC(C3)C1)C2	n	x	n	x	x	x
CCOc1ccc(-c2noc(-c3cccnc3)n2)cc1OC	n	4.3	x	10956	n	n
NC(=O)c1c(NC(=O)CSc2nnc(-c3ccco3)n2-c2ccccc2)sc2c1CCC2	x	4.75	n	10124	n	n
CN(c1ccccc1)c1nc(N2CCCC2)nc(-n2ccnc2)n1	n	4.9	n	11496	n	+
O=C(NCc1ccc2c(c1)OCO2)c1cc(-c2ccccc2Cl)on1	n	x	n	x	x	x
CCn1cc(C2=NC(C(C)C)CO2)c2ccccc21 (stereo unspecified)	x	n	n	x	x	x
c1csc(-c2nn3c(Cn4nnc5ccccc54)nnc3s2)c1	n	5.6	n	9180	n	n
CCOC(=O)N1CCC(NC(=O)c2cccc3c2C(=O)N(c2ccc(OC)cc2)C3)CC1	n	5.2	n	10556	n	+
COc1ccc(-c2cc(C(=O)NCc3cccnc3)no2)cc1OC	n	4.22	n	9080	x	n
COc1ccc(-c2cc(C(=O)N3CCCc4ccccc43)no2)cc1OC	n	n	n	x	x	x
CCOc1ccccc1NC(=O)Cn1nnc(C(=O)NCc2ccco2)c1N	n	n	n	x	x	x
N=c1c(S(=O)(=O)c2ccccc2)cc2c(=O)n3ccccc3nc2n1CC1CCCO1 (stereo unspecified)	n	7.59	n	10760	n	+
N#Cc1c(NC(=O)CSc2nnc(-c3ccco3)n2-c2ccccc2)sc2c1CCC2	n	x	n	x	x	x
Cc1ccc(NC(=O)C2C3C=CC4(CN(Cc5cccnc5)C(=O)C24)O3)cc1F (stereo unspecified)	x	n	n	x	x	x
CC1Oc2cc3oc4c(O)c(O)ccc4c(=O)c3c(O)c2C1(C)C (stereo unspecified)	x	x	n	x	x	x
CCOC(=O)N1CCN(C(=O)CCCn2c(=S)[nH]c3ccccc3c2=O)CC1	n	3.1	n	8792	n	n
COC(=O)c1cc(OC)c(OC)cc1N=CC1=C(O)CC(C)(C)CC1=O	n	4.1	n	9648	n	+
O=c1c2ccccc2n(Cc2ccc(Cl)cc2)c(=O)n1Cc1ccco1	x	8.51	n	16764	n	+
COc1ccc(-c2[nH]nc3c2C(c2ccoc2)C(C#N)=C(N)O3)cc1 (stereo unspecified)	n	x	n	x	x	x
O=C(C1CCC1)N1CCc2cc(S(=O)(=O)N3CCc4ccccc4C3)ccc21	n	n	n	x	x	x
SMILES	EphB4 antag	D1 allo mod	DAT uptake mod	D1 mod confirm	D1 ag no DA	Isoprot counter
COc1ccc(-n2nnnc2-c2cccc(OC)c2)cc1	n	n	n	x	x	x
O=C(Nc1ccccc1Cl)c1cccc(NS(=O)(=O)c2ccccc2)c1	n	x	n	x	x	x
CCc1ccc2[nH]c(=O)c(CN(Cc3nnnn3C3CCCC3)C3CCCCC3)cc2c1	x	2.53	n	8428	n	n
Cc1ccc2nc(N3CCC(C(=O)O)CC3)nc(-c3ccccc3)c2c1	n	6.5	n	10876	n	+
Cc1ccc(-c2nn(C)c(=O)c3ccccc23)cc1S(=O)(=O)N1CCCC1	n	n	n	x	x	x
COc1ccc(-c2ccc(SCC(=O)N3CCCC3)nn2)cc1OC	n	14	n	25344	n	+
CCn1c(=O)cc(OCC(=O)Nc2ccc(Cl)cn2)c2ccccc21	x	n	x	x	x	x
COc1ccc(N2C(=O)C3CCCN3C2c2ccccc2)cc1Cl (stereo unspecified)	n	2.8	n	5744	n	n
Cc1cc(NC(=O)CSc2nc3c(c(=O)n(C)c(=O)n3C)n2C(C)C)no1	n	x	n	x	x	x
O=S(=O)(Nc1nc(-c2sccc2Cl)cs1)c1cc(Cl)ccc1Cl	n	x	n	x	x	x
CCCC(=O)Nc1nc(C)c(-c2csc(Nc3ccccc3OC)n2)s1	n	x	n	x	x	x
CCCc1nnc(SCc2ccc(OC)cc2)n1N	n	n	n	x	x	x
Cc1c(Cl)c([N+](=O)[O-])nn1CC(=O)NC12CC3CC(CC(C3)C1)C2	n	x	n	x	x	x
O=C(c1ccc(Cl)s1)N1CCN(c2ccccc2)CC1	x	n	n	x	x	x
COc1ccc(C(=O)Oc2cccnc2)cc1OC	n	8.56	n	20932	n	+
COc1cc2c(cc1OC)-c1cc(NC3CC3)nc(=O)n1CC2	n	5.7	n	14400	n	+
O=C1Nc2ccc(S(=O)(=O)N3CCCC3)c3ccc(S(=O)(=O)N4CCCC4)c1c23	n	5.2	n	12808	x	+
N#Cc1nc(N2CCCC2)nc(N2CCCC2)n1	n	5.6	n	16648	n	+
c1ccc2nc3c(nc2c1)c1ccccc1n3CCN1CCOCC1	n	9.5	n	18764	n	+
CCOC(=O)C1CCN(S(=O)(=O)c2ccc3c4c(cccc24)C(=O)N3)CC1	n	n	n	x	x	x
c1ccc(-c2cccc(-c3ccccn3)n2)nc1	n	n	n	x	x	x
Cc1ccc(C(=O)Nc2ccc3cn[nH]c3c2)cc1S(=O)(=O)N1CCCCC1	n	x	n	x	x	x
O=C(CCC1CCCCC1)NNC(=O)NC12CC3CC(CC(C3)C1)C2	n	x	n	x	x	x
CCOC(=O)COc1ccc(S(=O)(=O)NCc2ccncc2)cc1	n	n	n	x	x	x
Cc1ccc2nc(-c3ccc(NC(=O)C4CCCO4)cc3)[nH]c2c1 (stereo unspecified)	n	x	n	x	x	x
SMILES	EphB4 antag	D1 allo mod	DAT uptake mod	D1 mod confirm	D1 ag no DA	Isoprot counter
c1ccc2c(c1)oc1c(Nc3ccc4c(c3)OCO4)ncnc12	n	3.1	n	6592	x	+
Cn1c(=O)c2c(nc(NCc3ccc4c(c3)OCO4)n2Cc2ccccc2F)n(C)c1=O	n	4.7	n	6940	n	+
CC1Cc2ccccc2N1C(=O)CSc1nnc2c(n1)[nH]c1ccc(F)cc12 (stereo unspecified)	n	x	n	x	x	x
CC(=NCc1ccco1)c1c(C)[nH]n(-c2nc3ccccc3s2)c1=O	n	n	n	x	x	x
COc1ccc(-c2ccc(=O)n(Cc3cc(=O)n4ccccc4n3)n2)cc1	n	26	n	20696	n	+
CCOC(=O)c1ccc2nc(NC(=O)c3cccs3)sc2c1	n	n	n	x	x	x

Screens (PubChem BioAssay)
